Source: the supplement of paper PMC7411054

Columns and labels:
Conditions in all cases: treatment time: 24 h
A549-ACTB-RAB5A [1] = assay: lowest phenotypically active concentration; higher = less potent
Summary of the method: (§1)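 Cells from fifteen gene-edited reporter lines (A549, HepG2 and WPMY1) were treated for 24 h at 0.3, 1, 3 or 9 µM and imaged live, four wells per condition. Features were normalised per well to solvent control wells. A condition deviated if ≥3 of 4 wells passed the 95th percentile of control Euclidean distances and was reproducible if its median replicate Pearson correlation beat the 95th percentile of non-replicates; phenotypic activity needed both.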

A549-GM130-SQSTM1 [2] = assay: as above
Summary of the method: as §1

A549-TUBA1B-RELA [3] = assay: as above
Summary of the method: as §1

WPMY1-CANX-COX4 [4] = assay: as above
Summary of the method: as §1

WPMY1-GM130-SQSTM1 [5] = assay: as above
Summary of the method: as §1

A549-ACTB-RAB5A [6] = assay: phenotypically active (imaging signature differs from DMSO and reproducible) at any of 0.3-9 uM (binary (1 = active, 0 = inactive)); higher = active
Summary of the method: as §1

A549-CANX-COX4 = assay: as above
Summary of the method: as §1

A549-GM130-SQSTM1 [7] = assay: as above
Summary of the method: as §1

A549-TP53BP1-CLTA = assay: as above
Summary of the method: as §1

A549-TUBA1B-RELA [8] = assay: as above
Summary of the method: as §1

HepG2-ACTB-RAB5A = assay: as above
Summary of the method: as §1

HepG2-CANX-COX4 = assay: as above
Summary of the method: as §1

HepG2-GM130-SQSTM1 = assay: as above
Summary of the method: as §1

HepG2-TP53BP1-CLTA = assay: as above
Summary of the method: as §1

HepG2-TUBA1B-RELA = assay: as above
Summary of the method: as §1

WPMY1-ACTB-RAB5A = assay: as above
Summary of the method: as §1

WPMY1-CANX-COX4 [9] = assay: as above
Summary of the method: as §1

WPMY1-GM130-SQSTM1 [10] = assay: as above
Summary of the method: as §1

WPMY1-TP53BP1-CLTA = assay: as above
Summary of the method: as §1

WPMY1-TUBA1B-RELA = assay: as above
Summary of the method: as §1

Compound	lowest phenotypically active concentration (A549-ACTB-RAB5A [1])	lowest phenotypically active concentration (A549-GM130-SQSTM1 [2])	lowest phenotypically active concentration (A549-TUBA1B-RELA [3])	lowest phenotypically active concentration (WPMY1-CANX-COX4 [4])	lowest phenotypically active concentration (WPMY1-GM130-SQSTM1 [5])	phenotypically active (A549-ACTB-RAB5A [6])	phenotypically active (A549-CANX-COX4)	phenotypically active (A549-GM130-SQSTM1 [7])	phenotypically active (A549-TP53BP1-CLTA)	phenotypically active (A549-TUBA1B-RELA [8])	phenotypically active (HepG2-ACTB-RAB5A)	phenotypically active (HepG2-CANX-COX4)	phenotypically active (HepG2-GM130-SQSTM1)	phenotypically active (HepG2-TP53BP1-CLTA)	phenotypically active (HepG2-TUBA1B-RELA)	phenotypically active (WPMY1-ACTB-RAB5A)	phenotypically active (WPMY1-CANX-COX4 [9])	phenotypically active (WPMY1-GM130-SQSTM1 [10])	phenotypically active (WPMY1-TP53BP1-CLTA)	phenotypically active (WPMY1-TUBA1B-RELA)
O[C@H](CNC[C@H](O)[C@@H]1CCc2cc(F)ccc2O1)[C@@H]1CCc2cc(F)ccc2O1 [nebivolol]	3 µM	3 µM	3 µM	9 µM	9 µM	1 (active)	0 (inactive)	1 (active)	0 (inactive)	1 (active)	1 (active)	0 (inactive)	0 (inactive)	1 (active)	1 (active)	1 (active)	1 (active)	1 (active)	1 (active)	1 (active)
O=C(CCCCCCC(=O)NO)NO	9 µM	–	–	–	–	1 (active)	0 (inactive)	0 (inactive)	0 (inactive)	0 (inactive)	1 (active)	0 (inactive)	0 (inactive)	0 (inactive)	0 (inactive)	0 (inactive)	0 (inactive)	0 (inactive)	0 (inactive)	0 (inactive)
COc1cc2nccc(Oc3ccc(NC(=O)C4(C(=O)Nc5ccc(F)cc5)CC4)cc3)c2cc1OC	3 µM	3 µM	≤ 0.3 µM	–	–	1 (active)	0 (inactive)	1 (active)	0 (inactive)	1 (active)	0 (inactive)	0 (inactive)	0 (inactive)	0 (inactive)	0 (inactive)	1 (active)	0 (inactive)	0 (inactive)	0 (inactive)	0 (inactive)
O=C(/C=C/c1ccc2ccccc2n1)c1ccncc1	9 µM	–	9 µM	–	9 µM	1 (active)	0 (inactive)	0 (inactive)	0 (inactive)	1 (active)	1 (active)	0 (inactive)	1 (active)	0 (inactive)	1 (active)	1 (active)	0 (inactive)	1 (active)	1 (active)	1 (active)
CCN1/C(=C/C(C)=O)Sc2ccc(O)cc21	9 µM	–	–	–	–	1 (active)	0 (inactive)	0 (inactive)	1 (active)	0 (inactive)	1 (active)	0 (inactive)	0 (inactive)	0 (inactive)	0 (inactive)	1 (active)	0 (inactive)	0 (inactive)	1 (active)	0 (inactive)
Cn1cc(-c2cnc3ccc4ccc(CS(=O)(=O)NCc5ccccn5)cc4c(=O)c3c2)cn1	9 µM	–	9 µM	3 µM	–	1 (active)	0 (inactive)	0 (inactive)	0 (inactive)	1 (active)	0 (inactive)	0 (inactive)	0 (inactive)	0 (inactive)	0 (inactive)	0 (inactive)	1 (active)	0 (inactive)	0 (inactive)	0 (inactive)
CCC(C)(C)C(=O)O[C@H]1C[C@@H](C)C=C2C=C[C@H](C)[C@H](CC[C@@H]3C[C@@H](O)CC(=O)O3)[C@H]21 [Simvastatin]	3 µM	–	–	1 µM	1 µM	1 (active)	0 (inactive)	0 (inactive)	1 (active)	0 (inactive)	1 (active)	1 (active)	1 (active)	1 (active)	1 (active)	1 (active)	1 (active)	1 (active)	1 (active)	1 (active)
CCc1nc(-c2cccc(C)c2)c(-c2ccnc(NC(=O)c3ccccc3)c2)s1	9 µM	9 µM	–	–	–	1 (active)	0 (inactive)	1 (active)	0 (inactive)	0 (inactive)	1 (active)	1 (active)	1 (active)	1 (active)	1 (active)	1 (active)	0 (inactive)	0 (inactive)	0 (inactive)	1 (active)
COc1ccccc1C(=O)Nc1cc2c(cc1N1CCCC1)n(C)c(=O)n2C	9 µM	9 µM	–	–	9 µM	1 (active)	0 (inactive)	1 (active)	0 (inactive)	0 (inactive)	0 (inactive)	0 (inactive)	0 (inactive)	0 (inactive)	0 (inactive)	1 (active)	0 (inactive)	1 (active)	0 (inactive)	0 (inactive)
CNCC[C@H](Oc1cccc2ccccc12)c1cccs1 [duloxetine]	9 µM	–	9 µM	–	–	1 (active)	0 (inactive)	0 (inactive)	0 (inactive)	1 (active)	0 (inactive)	0 (inactive)	0 (inactive)	0 (inactive)	0 (inactive)	0 (inactive)	0 (inactive)	0 (inactive)	0 (inactive)	0 (inactive)
Nc1ccc(N=Nc2ccccc2)c(N)n1 [phenazopyridine]	≤ 0.3 µM	1 µM	–	–	3 µM	1 (active)	0 (inactive)	1 (active)	0 (inactive)	0 (inactive)	0 (inactive)	0 (inactive)	0 (inactive)	0 (inactive)	0 (inactive)	0 (inactive)	0 (inactive)	1 (active)	0 (inactive)	0 (inactive)
CC1(CN2CCC(n3c(=O)[nH]c4ccccc43)CC2)OCc2ccccc2-n2cccc21 (configuration not stated)	9 µM	–	9 µM	–	3 µM	1 (active)	0 (inactive)	0 (inactive)	0 (inactive)	1 (active)	0 (inactive)	0 (inactive)	0 (inactive)	0 (inactive)	0 (inactive)	0 (inactive)	0 (inactive)	1 (active)	0 (inactive)	0 (inactive)
